Test results from PMC5540273 (PLoS ONE, 2017).

Key:
Conditions in all cases: concentration: 1 μM, replicates: in singlicate; n = 1
[1] = tested on: PDPK1
[2] = tested on: PFTAIRE2
[3] = tested on: T1, PFTK1
T1 construct: gene CDK14

[4] = tested on: PHKG1
[5] = tested on: PHKG2
[6] = tested on: PIK3C2B
[7] = tested on: PIK3C2G
[8] = tested on: PIK3CA
[9] = tested on: PIK3CB
[10] = tested on: PIK3CD
[11] = tested on: PIK3CG
[12] = tested on: T2, PIK4CB
T2 construct: gene PI4KB

[13] = tested on: PIKFYVE
[14] = tested on: PIM1
[15] = tested on: PIM2
[16] = tested on: PIM3
[17] = tested on: PIP5K1A
[18] = tested on: PIP5K1C
[19] = tested on: PIP5K2B
[20] = tested on: T3, PIP5K2C
T3 construct: gene PIP4K2C
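Further: KINOMEscan kinase panel screen.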

SMILES | %Inh [1] [%] | %Inh [2] [%] | %Inh [3] [%] | %Inh [4] [%] | %Inh [5] [%] | %Inh [6] [%] | %Inh [7] [%] | %Inh [8] [%] | %Inh [9] [%] | %Inh [10] [%] | %Inh [11] [%] | %Inh [12] [%] | %Inh [13] [%] | %Inh [14] [%] | %Inh [15] [%] | %Inh [16] [%] | %Inh [17] [%] | %Inh [18] [%] | %Inh [19] [%] | %Inh [20] [%]
CCn1c(-c2nonc2N)nc2ccccc21 [SB-693162/GW549034] | 0 | 0 | 17 | 21 | 16 | 0 | 0 | 0 | 62 | 0 | 0 | 29 | 0 | 0 | 0 | 8 | 23 | 8 | 0 | 0
Cc1nn2c(=O)cc(N3CCOCC3)nc2n1Cc1cccc(Cl)c1Cl [GSK2342769] | 0 | 0 | 91.7 | 7 | 0 | 89 | 56 | 5 | 89 | 99.6 | 69 | 0 | 62 | 0 | 0 | 0 | 0 | 12 | 5 | 1
Nc1ncnc2c1ncn2-c1cccc(F)c1 [SKF-97560] | 7 | 0 | 20 | 5 | 0 | 0 | 35 | 0 | 0 | 0 | 14 | 14 | 17 | 1 | 18 | 0 | 6 | 0 | 9 | 0
Cc1nnc(-c2ccc3ncn(-c4ccc(S(C)=O)cc4)c3c2)o1 (stereo not shown) | 0 | 12 | 14 | 0 | 0 | 0 | 0 | 0 | 2 | 38 | 0 | 0 | 19 | 4 | 1 | 11 | 0 | 18 | 5 | 55
O=C(Nc1ccc2c(c1)OCO2)NC1CCN(c2ccnc(NCc3ccc(F)cc3)n2)CC1 [GSK1379859] | 0 | 10 | 14 | 0 | 0 | 0 | 0 | 0 | 0 | 0 | 0 | 2 | 0 | 8 | 0 | 0 | 0 | 19 | 2 | 0
COc1cccc(-n2cnc3c(N)ncnc32)c1 [SKF-97416] | 0 | 0 | 0 | 34 | 0 | 0 | 34 | 21 | 32 | 54 | 44 | 41 | 41 | 20 | 14 | 24 | 2 | 13 | 0 | 0
COc1ccc(-c2cc3c(C)nc(N)nc3n([C@H]3CC[C@H](O)CC3)c2=O)cn1 | 0 | 0 | 0 | 9 | 1 | 99.6 | 98.8 | 99.7 | 100 | 94.1 | 100 | 93.9 | 45 | 5 | 0 | 6 | 2 | 0 | 2 | 38
CCCNC(=O)Nc1ccc(Oc2ncnc3ccn(C)c23)cc1 | 0 | 10 | 0 | 0 | 0 | 19 | 27 | 14 | 0 | 30 | 12 | 0 | 0 | 0 | 5 | 0 | 0 | 17 | 47 | 27
CN1C(=O)C(Nc2ccccc2)=C(c2ccccc2)C1=O [SB-300079] | 0 | 0 | 1 | 11 | 0 | 0 | 16 | 25 | 0 | 0 | 10 | 0 | 9 | 0 | 0 | 0 | 42 | 23 | 0 | 20
COc1ccc(-c2coc3ccc(-c4nnc(SCc5cccc(C#N)c5)o4)cc23)cc1 | 2 | 0 | 1 | 0 | 1 | 2 | 5 | 0 | 39 | 0 | 0 | 29 | 0 | 12 | 20 | 17 | 0 | 0 | 4 | 9
Cc1ccc(-c2ccc3c(ccc4sc5c(c43)NC[C@@H](C)N=C5N(C)C)n2)cn1 | 0 | 0 | 0 | 0 | 0 | 0 | 0 | 0 | 55 | 15 | 0 | 0 | 42 | 0 | 0 | 0 | 0 | 0 | 0 | 0
